Screening results (PubChem BioAssay)
AmpC inh detg: qHTS Inhibitors of AmpC Beta-Lactamase (assay with detergent). AmpC hydrolysis of nitrocefin, absorbance 480 nm, 0.01% Triton. Potency, µM (top dose mostly 114 µM), usual class: inhibitors. 0.041% of 370,000 active. AID 485294, 2010; also: nearly all actives have a fitted effect of over 25% in size
Target sequence (P00811 whole entry, looked up): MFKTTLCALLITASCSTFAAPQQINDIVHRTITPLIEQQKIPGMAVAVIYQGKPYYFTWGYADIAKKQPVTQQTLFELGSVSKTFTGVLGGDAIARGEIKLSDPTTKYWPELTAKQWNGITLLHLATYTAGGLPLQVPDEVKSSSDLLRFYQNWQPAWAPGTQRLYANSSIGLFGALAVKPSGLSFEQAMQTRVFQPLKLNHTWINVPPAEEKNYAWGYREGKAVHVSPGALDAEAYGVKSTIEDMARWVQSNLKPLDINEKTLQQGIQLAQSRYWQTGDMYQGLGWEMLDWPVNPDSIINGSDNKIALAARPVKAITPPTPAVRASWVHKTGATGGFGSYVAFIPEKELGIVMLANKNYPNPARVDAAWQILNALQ
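AmpC (5.3 nM in the dispensed reagent) in 20 mM phosphate pH 7.0 with 0.01% (detergent screen) or 0.0001% Triton X-100 was preincubated with compounds for 15 min at room temperature. Nitrocefin was then added from an 800 uM solution, and hydrolysis was followed at 480 nm.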
AmpC no deterg: qHTS Inhibitors of AmpC Beta-Lactamase (assay without detergent). P00811. AmpC nitrocefin hydrolysis, absorbance 480 nm, 0.0001% Triton. Potency, µM (series often up to 57.1 µM), usual class: inhibitors. 0.52% of 330,000 active. AID 485341, 2010; also: nearly all actives have a fitted effect of over 20% in size
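AmpC (5.3 nM in the dispensed reagent) in 20 mM phosphate pH 7.0 with 0.01% (detergent screen) or 0.0001% Triton X-100 was preincubated with compounds for 15 min at room temperature. Nitrocefin was then added from an 800 uM solution, and hydrolysis was followed at 480 nm.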
Shiga toxin inh: A qHTS for Small Molecule Inhibitors of Shiga Toxin. 9.2% of 290,000 active. inhibition, % at 38.7 µM. Vero cells, Shiga toxin protein synthesis inhibition reporter; in the data active = inhibition mostly above about 28%, no sharp cut-off; inactive = mostly below about 43%
NS1 function inh: qHTS Assay for Inhibitors of Influenza NS1 Protein Function. Potency, µM (top dose mostly 46.1 µM). 0.4% of 270,000 active; calls by dose curve; also: actives are rising curves; nearly all actives have a fitted effect of over 50% in size
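OD600 was taken as the measure of yeast growth restored by compound in an NS1-expressing S. cerevisiae strain. Cells had been washed out of glucose medium and diluted 1:100 into galactose -URA medium, pH 6.0.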
Cycloheximide cs: Cycloheximide Counterscreen for Small Molecule Inhibitors of Shiga Toxin. AID 2314, 2010. max response, %. 12% of 300,000 active. cell reporter, cycloheximide protein synthesis inhibition counterscreen; in the data active = max response mostly above about 13%, no sharp cut-off; inactive = mostly below about 14%; also: read at 38.3 µM for the half of the compounds with a filed dose
Large screens that a line does not name were inactive. Only a selection was taken, and hits are over-represented in it overall. Unless noted, calls follow the shape of the dose curve; as a rule, active = well fitted curve in the direction sought with a large enough effect; inconclusive = small, poorly fitted or top-dose-only effect, or another doubt; inactive = no such curve, though single readings can be large; an effect the other way counts as inactive or inconclusive.

N#C/C(=C\c1cccs1)C(=O)NCC1CCCO1 (stereo not drawn)	Shiga toxin inh 80.3, Cycloheximide cs 25.0
COc1ccccc1C(=O)NCC(=O)NNC(=O)c1cccs1	none (no result: AmpC inh detg, Shiga toxin inh, NS1 function inh, Cycloheximide cs)
Cc1ccccc1CN1C(=O)c2ccccc2S(=O)c2ccc(C(=O)NC3CCC(C)CC3)cc21 (stereo not drawn)	none (no result: AmpC no deterg, Shiga toxin inh, NS1 function inh, Cycloheximide cs)
O=C(COC(=O)Cc1ccccc1)Nc1ccc(SC(F)F)cc1	none
COc1ccc(-c2nnn(CC(=O)N3CCN(c4ccc(F)cc4)CC3)n2)cc1	none
Cc1sc(NC(=O)CN2C(=O)NC3(CCCC3)C2=O)nc1-c1ccc(F)cc1	AmpC inh detg inconclusive, AmpC no deterg 25µM (no result: Shiga toxin inh, NS1 function inh, Cycloheximide cs)
Cc1ccc(Cl)cc1NC(=O)CSc1nc2ccccc2c2nc(-c3ccccc3)nn12	none (no result: AmpC no deterg, Shiga toxin inh, NS1 function inh, Cycloheximide cs)
CCOC(=O)c1sc2nc(C)nc(SC(C)C(=O)NC3CC3)c2c1C (stereo not drawn)	none (no result: Shiga toxin inh, NS1 function inh, Cycloheximide cs)
COc1ccc(-c2c(C)nc3c(-c4ccc(F)cc4)cnn3c2N)cc1	Shiga toxin inh 53, Cycloheximide cs 66
COc1ccccc1-n1c(C)nc2cc(C(=O)NCCN3CCOCC3)ccc21	none (no result: NS1 function inh)
Cc1cc(=O)oc2cc(NC(=O)Cc3ccccc3)ccc12	AmpC inh detg inconclusive, Shiga toxin inh 45.0
C/C=C/c1ccc(OCCCCN2C(=O)NC(C)(C)C2=O)c(OC)c1	Cycloheximide cs 13.7
CNC(=S)N/N=C1\CC(c2ccccc2)Oc2ccccc21 (stereo not drawn)	none
CCOC(=O)N1CCN(C(=O)CSc2nnc(-c3cccs3)o2)CC1	AmpC inh detg inconclusive
Cc1cccc(/C=N\N=C\c2cccc(C)c2)c1	Cycloheximide cs 53.1 (no result: Shiga toxin inh)
O=C(c1cccc(Cl)c1)N(Cc1cccc(F)c1)C1CCS(=O)(=O)C1 (stereo not drawn)	none (no result: AmpC no deterg, Shiga toxin inh, NS1 function inh, Cycloheximide cs)
Cc1ccccc1OCC(=O)Nc1ccncc1	none
CNS(=O)(=O)c1cccc(C(=O)OCC(=O)c2cc(C)n(CC3CCCO3)c2C)c1 (stereo not drawn)	AmpC inh detg inconclusive (no result: Shiga toxin inh, NS1 function inh, Cycloheximide cs)
Cc1ccc(C)c(NC(=O)N2CCCCCC2)c1	AmpC inh detg inconclusive
Cc1c2cnn(CC(=O)N3CCN(c4ccccc4)CC3)c(=O)c2c(C)n1Cc1ccccc1Cl	none (no result: AmpC no deterg, Shiga toxin inh, NS1 function inh, Cycloheximide cs)
CCN(CC(=O)Nc1c(F)cccc1F)C(=O)c1ccc(C)c(S(=O)(=O)N2CCCCC2)c1	none (no result: Shiga toxin inh, NS1 function inh, Cycloheximide cs)
Nc1c(-c2cccc(Cl)c2)cnc2c(-c3ccccc3)cnn12	Shiga toxin inh 64, Cycloheximide cs 45
CN(Cc1ccccc1)Cn1ccnc1	none (no result: AmpC inh detg, AmpC no deterg, Shiga toxin inh, Cycloheximide cs)
Cn1c(-c2ccc3c(c2)OCO3)cnc1NCc1ccccc1Cl	Shiga toxin inh 73, Cycloheximide cs 33
CCC1CN(C(=O)N2CCC(C(=O)NCc3ccc(OC)cc3OC)CC2)c2cc(C)ccc2O1 (stereo not drawn)	none (no result: AmpC no deterg, Shiga toxin inh, NS1 function inh, Cycloheximide cs)
CCOC(=O)C1=C(CN(CC)Cc2ccccc2)NC(=O)NC1c1ccc(OC(C)C)cc1 (stereo not drawn)	none (no result: AmpC no deterg, Shiga toxin inh, NS1 function inh, Cycloheximide cs)
Cc1ccccc1-n1c(C)cc(/C=N/Nc2ccc([N+](=O)[O-])cn2)c1C	Shiga toxin inh 91, Cycloheximide cs 36
CCOc1cccc2cc(-c3nc(-c4ccccc4C)no3)c(=O)oc12	none (no result: AmpC no deterg, Shiga toxin inh, NS1 function inh, Cycloheximide cs)
O=C(CC(=O)c1ccccc1)Nc1cc(C(F)(F)F)ccc1Cl	AmpC no deterg 25µM, Cycloheximide cs 16
Cc1cc(C(=O)OCn2nnc3ccccc3c2=O)c(C)n1-c1ccccc1	Shiga toxin inh 69, NS1 function inh inconclusive, Cycloheximide cs 62
COc1cccc(NC(=O)CCS(=O)(=O)c2cccs2)c1	Shiga toxin inh 78, Cycloheximide cs 47
COc1ccc(NC(=O)CCCn2c(=O)c3sccc3n(Cc3ccccc3C)c2=O)cc1	AmpC inh detg inconclusive
O=C(Nc1ccc(Cl)cc1C(F)(F)F)c1ccccc1	AmpC inh detg inconclusive, Cycloheximide cs 16
CCOc1ccc(-c2nnc(NC3=NCCCCC3)o2)cc1	Shiga toxin inh 72.7, Cycloheximide cs 41.5
COc1ccc(C(=O)NCCC2=CCCCC2)cc1OC1CCN(C(C)C)CC1	Shiga toxin inh 42, Cycloheximide cs 42
CNS(=O)(=O)c1cccc(C(=O)OCC(=O)c2cc(C)n(-c3ccc4c(c3)OCO4)c2C)c1	NS1 function inh inconclusive, Cycloheximide cs 36
COc1ccc(CN(C)C(=O)Cc2c[nH]c3ccccc23)cc1	none
COc1cccc(C(=O)Nc2cccc(OC(C)=O)c2)c1	Shiga toxin inh 52, Cycloheximide cs 45
CN1CCc2c(sc3c2C(=O)NC(c2cccc(OC(=O)c4cccs4)c2)N3)C1 (stereo not drawn)	AmpC inh detg inconclusive, Shiga toxin inh 70.3, Cycloheximide cs 44.8
Nc1cc(C(F)(F)F)ccc1OCC1CCCO1 (stereo not drawn)	AmpC inh detg inconclusive, Shiga toxin inh 21, Cycloheximide cs 26
Cc1ccc(S(=O)(=O)CC(=O)N2CCCC2)cc1	AmpC inh detg inconclusive
CC(O)/C=C/c1ccc2ccccc2n1 (stereo not drawn)	Shiga toxin inh 33.0, Cycloheximide cs 23.2
C(=C\c1ccccc1)/C=N/N1CCN(c2ccccn2)CC1	AmpC inh detg inconclusive, Shiga toxin inh 48, Cycloheximide cs 39
CC(=O)Nc1ccc(NC(=O)C(NC(=O)C2CCC(C)CC2)C(C)C)cc1 (stereo not drawn)	none (no result: AmpC no deterg, Shiga toxin inh, NS1 function inh, Cycloheximide cs)
O=C(Nc1nc2c(s1)CN(Cc1ccccc1)CC2)C1CCC1	Shiga toxin inh 74, Cycloheximide cs 31 (no result: NS1 function inh)
O=c1cc(N2CCN(c3ccc(F)cc3)CC2)[nH]c(=O)n1C1CCCCC1	none
COc1ccc(O)c(C(=O)c2cnc3c(c2)c(C)nn3C)c1	none
O=C(CCCl)Nc1cccc2cccnc12	Cycloheximide cs 48 (no result: AmpC inh detg, AmpC no deterg, NS1 function inh)
CC(=O)Nc1ccc(Nc2ncnc3c2cnn3C)cc1	none (no result: AmpC no deterg, Shiga toxin inh, NS1 function inh, Cycloheximide cs)
Fc1ccc(-c2csc(N3CCOCC3)n2)cc1	Shiga toxin inh 51, Cycloheximide cs 39
Cc1ccc(C(=O)c2cnc3cc4c(cc3c2S(=O)(=O)c2ccccc2)OCCO4)cc1	Shiga toxin inh 100, NS1 function inh inconclusive, Cycloheximide cs 68
O=C(Cn1nc(C(F)(F)F)c2c1CCC2)Nc1ccc(Cl)cc1	none (no result: AmpC no deterg, Shiga toxin inh, NS1 function inh, Cycloheximide cs)
C=CCNC(=O)N1CCCC(C(=O)c2cccc(Cl)c2)C1 (stereo not drawn)	none
CCOc1cccc(C(=O)Nc2ccc3ccccc3c2)c1	AmpC inh detg inconclusive, Cycloheximide cs 21
Cc1ccc([N+](=O)[O-])c(OCc2ncc(Cl)n2C)c1	Shiga toxin inh 72, Cycloheximide cs 39
COc1ccc(OC)c(NC(=O)CCN2C(=O)c3ccccc3C2=O)c1	none
CC1CCN(CC(=O)N2CCc3ccccc32)CC1	Cycloheximide cs 17
O=C1c2cccc(O)c2C(=O)c2c(O[C@@H]3O[C@H](CO)[C@@H](O)[C@H](O)[C@@H]3O)cccc21	none (no result: AmpC inh detg, AmpC no deterg, Shiga toxin inh, Cycloheximide cs)
COc1ccc(OC)c(C2CC(=O)N3CN(c4ccccc4)CSC3=C2C#N)c1 (stereo not drawn)	AmpC inh detg inconclusive
